Rtt109 HAT inh: C. albicans Rtt109 histone acetyltransferase inhibition; AID 540336; purified Rtt109/Vps75, ThioGlo CoA-SH fluorescence, 4 h; inhibition, % at 34.9 µM; 330,000 tested, 0.16% active;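 active means inhibition of at least 50% in every replicate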
V-ATPase pHluor: regulators of yeast V-ATPase proton transport. S. cerevisiae, pHLuorin cytosolic pH fluorescence. response, % at 10 µM. 350,000 tested, 0.37% active. AID 504577; in the data active means response mostly above about 7.3%, no sharp cut-off; inactive means mostly below about 5.4%; further: actives read high
MIN6 prolif-1: inducers of beta-cell replication in MIN6 cells. MIN6 cells proliferation, ATPlite luminescence, 48 h; cells starved in 0.2% serum; 100% = growth in 10% serum. proliferation, % at 10 µM. 330,000 tested, 0.29% active. AID 2380;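 active means compounds whose signal lies at least 3.5 SD above the mean of all wells on their plate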
HDAC3 inhib: human HDAC3 inhibition | 320,000 tested, 0.15% active | recombinant HDAC3, fluorogenic peptide/trypsin coupled, fluorescence | AID 2718 | inhibition, % at 8.3 µM | O15379; in the data active means inhibition above about 26%, passing the limit was not always enough
DAGLB inh: blocks human DAGLB lipase activity. HEK293T DAGLB membrane lysate, EnzChek fluorogenic substrate. inhibition, % at 5.17 µM. 340,000 tested, 0.059% active. AID 504411; in the data active means inhibition above about 34%
Target sequence (Q8NCG7 whole entry, looked up): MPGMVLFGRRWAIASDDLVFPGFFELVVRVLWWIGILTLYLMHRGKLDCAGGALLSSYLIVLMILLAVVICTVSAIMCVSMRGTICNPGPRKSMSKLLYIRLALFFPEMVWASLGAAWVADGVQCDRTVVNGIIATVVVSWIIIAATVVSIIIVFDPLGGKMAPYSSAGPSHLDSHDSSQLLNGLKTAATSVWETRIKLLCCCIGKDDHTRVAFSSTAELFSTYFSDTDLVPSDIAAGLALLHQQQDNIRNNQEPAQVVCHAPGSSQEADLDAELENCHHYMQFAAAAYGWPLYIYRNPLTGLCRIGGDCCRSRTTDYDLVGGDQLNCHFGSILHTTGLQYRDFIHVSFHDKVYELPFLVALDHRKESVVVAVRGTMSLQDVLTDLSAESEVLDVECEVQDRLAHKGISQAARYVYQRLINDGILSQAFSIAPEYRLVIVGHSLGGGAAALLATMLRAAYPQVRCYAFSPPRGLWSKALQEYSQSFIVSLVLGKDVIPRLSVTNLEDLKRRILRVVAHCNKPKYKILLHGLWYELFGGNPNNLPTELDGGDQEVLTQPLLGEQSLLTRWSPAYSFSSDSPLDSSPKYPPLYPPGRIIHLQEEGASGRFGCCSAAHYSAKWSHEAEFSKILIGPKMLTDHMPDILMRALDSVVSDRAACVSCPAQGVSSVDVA
MIN6 prolif-2: confirmation of inducers of beta-cell replication in MIN6 cells | shares compounds with MIN6 prolif-1 | AID 463095 | 920 tested, under 10 active | proliferation increase, % at 50 µM | MIN6 beta-cell proliferation, ATPlite luminescence, 48 h; cells kept in 0.2% serum; scaled between 0.2% and 10% serum;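 active means proliferation increase above 40% at any of the four tested concentrations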
Of the large screens only hits and unclear results are named; the others gave an inactive call (follow-up assays come after a bar, where shown); ! = not active in a repeat. Only some compounds are listed: those with a hit (about 0.96% of all), similar ones and a draw of the others.

Nc1ccc(S(=O)(=O)N2CCCc3ccccc32)cc1	MIN6 prolif-1 14 | MIN6 prolif-2 inactive
Oc1ccc(Cl)cc1CNc1cnc2ccccc2c1	none
Cc1nc(N)c(C#N)c(-c2ccccc2)c1C	MIN6 prolif-1 5.9 | MIN6 prolif-2 inactive
COc1ccccc1/C=C(/C(=O)OCC(=O)Nc1cc(C)ccc1C)c1ccccc1	none
CC1=C(O)C(=O)C(C2=C(O)C(=O)C(C)=C(O)C2=O)=C(O)C1=O	none (no result: MIN6 prolif-1, HDAC3 inhib)
Cc1c2c(nc3ccccc13)CCC(C(C)(C)C)C2 (stereo not given)	none
O/N=C/c1cn(-c2ccc(Cl)cc2)nn1	none (no result: DAGLB inh)
CC(=O)c1sc(N/N=C/c2cccc(O)c2)nc1C	none
Fc1ccccc1NC(=S)N1CCN(Cc2ccc3c(c2)OCO3)CC1	MIN6 prolif-1 7.4 | MIN6 prolif-2 inactive
CC1CCN(C(=O)c2cc3c(ccc4ccccc43)o2)CC1	none
COc1cc(N)c(Cl)cc1C(=O)OCC(=O)NCC1CCCO1 (stereo not given)	none
CN(C(=O)CN1CCCCCC1)c1c(N)n(Cc2ccccc2)c(=O)[nH]c1=O	MIN6 prolif-1 12 | MIN6 prolif-2 inactive
Cc1ccc(S(=O)(=O)NCC(=O)NCc2cc(=O)n(C)c(=O)n2C)cc1C	none
COC(=O)Cn1c(C)nc2ccccc21	none
CCOc1ccc(N(C(=O)/C=C/C(=O)Nc2cc(C)on2)C(C(=O)NC2CCCC2)c2ccccc2C)cc1 (stereo not given)	none
COc1ccc(COn2c(=O)c(C)[n+]([O-])c3ccccc32)cc1OC	MIN6 prolif-1 5.1 | MIN6 prolif-2 inactive
Cc1[nH]c2ccccc2c1C(=O)NS(=O)(=O)Nc1ccc(F)cc1	MIN6 prolif-1 8.8 | MIN6 prolif-2 inactive
Cc1nn(-c2ccccc2)c(C)c1C(=O)N1CCN(S(=O)(=O)c2ccccc2)CC1	MIN6 prolif-1 12 | MIN6 prolif-2 inactive
CCC(=O)N1N=C(c2ccc(C)o2)CC1c1ccc(Br)cc1 (stereo not given)	none
CCOc1ccc(-n2cnnn2)cc1S(=O)(=O)Nc1c(C)cccc1C	MIN6 prolif-1 6.1 | MIN6 prolif-2 inactive
CCc1noc(C)c1C(=O)N1CCN(S(=O)(=O)c2c(C)c(C)cc(C)c2C)CC1	MIN6 prolif-1 14 | MIN6 prolif-2 inactive
Clc1ccc2c(c1)-c1nnc(Br)n1-c1ccccc1S2	none
CCc1nc(N)c(C#N)c(-c2ccco2)c1C	MIN6 prolif-1 7.1 | MIN6 prolif-2 inactive
COc1ccc(Cl)cc1C(=O)OCC(=O)NCCNC(=O)COC(=O)c1cc(Cl)ccc1OC	MIN6 prolif-1 9.7 | MIN6 prolif-2 inactive
CC[C@H](C)[C@H]1CNC(=O)C(=O)N1CC1CCN(CC2CCC(C)CC2)CC1 (stereo not given in full)	none (no result: MIN6 prolif-1, HDAC3 inhib)
C[C@H](CO)N1C[C@H](C)[C@H](CN(C)Cc2ccc(-c3ccccc3)cc2)Oc2ccc(NS(=O)(=O)c3ccccc3)cc2CC1=O	none
NS(=O)(=O)c1ccc(NC(=O)c2ccc3c(c2)OCO3)cc1	none
Cc1[nH]c2ccc(Cl)cc2c(=O)c1CN1CCCC1	none
Cn1c(=O)c2c(ncn2CC(=O)NC2CCCCC2)n(C)c1=O	MIN6 prolif-1 11 | MIN6 prolif-2 inactive
Fc1ccc(-n2c(-c3ccc4ccccc4n3)n[nH]c2=S)cc1	MIN6 prolif-1 7.9 | MIN6 prolif-2 inactive
Cc1ccc(Nc2nc(=O)c3cccnc3s2)cc1	none
CC1(c2ccc3c(c2)OCCO3)NC(=O)N(CC(=O)Nc2ccccc2SCC#N)C1=O (stereo not given)	none
CCc1noc(C)c1C(=O)N1CCN(S(=O)(=O)c2cc(C)ccc2C)CC1	none
CCOC(=O)c1cnc(-n2nc(C)cc2C)nc1Oc1ccccc1F	MIN6 prolif-1 7.8 (no result: Rtt109 HAT inh, HDAC3 inhib, DAGLB inh) | MIN6 prolif-2 inactive
CC(C)Oc1ccc(C(=O)N/N=C/c2ccc(-c3ccc(S(=O)(=O)Nc4ncccn4)cc3)o2)cc1	none
COc1ccc(-c2n[nH]c(=S)n2C2CCCCC2)cc1	MIN6 prolif-1 7.6 | MIN6 prolif-2 inactive
COC(=O)N/N=C/c1cccs1	none
O=C(CSc1nnc(CNC(=O)c2cccs2)o1)Nc1cccc(C(F)(F)F)c1	MIN6 prolif-1 5.1 | MIN6 prolif-2 inactive
O=C(O)Cc1cn(Cc2ccc(F)cc2)c2ccccc12	MIN6 prolif-1 7.4 | MIN6 prolif-2 inactive
CC(=O)c1sc(N/N=C\c2ccc(N(C)C)cc2)nc1C	MIN6 prolif-1 6.6 | MIN6 prolif-2 inactive
NS(=O)(=O)c1ccc(S(=O)(=O)NCCc2ccccc2)cc1	none
O=[N+]([O-])c1ccc(N2CCCC2)cc1NC1CC1	MIN6 prolif-1 11 | MIN6 prolif-2 inactive
CC1CCCC(NC(=O)CSc2cccc[n+]2[O-])C1C (stereo not given)	none
COc1cccc(CNC(=O)c2ccc3c(c2)S(=O)(=O)N=C2CCCCCN23)c1	none
Cc1c(-c2ccccc2)nc(N)c(C#N)c1-c1ccco1	none
CCOC(=O)c1c(S(=O)(=O)NCC(=O)Nc2ccccc2OC)c(C)n(C)c1C	MIN6 prolif-1 13 | MIN6 prolif-2 inactive
COc1ccc(CNc2cc(C)ccc2C)c(OC)c1OC	MIN6 prolif-1 9.2 | MIN6 prolif-2 inactive
COCCn1c(-c2ccc3ccccc3c2)nc2c1c(=O)[nH]c(=O)n2CC(C)C	MIN6 prolif-1 9.0 | MIN6 prolif-2 inactive
COCCCn1c(-c2ccc(OC)cc2)nc2c1c(=O)[nH]c(=O)n2Cc1ccccc1	MIN6 prolif-1 0.0 | MIN6 prolif-2 inactive
CN1c2ccsc2/C(=N/Nc2ccc(F)cc2)CS1(=O)=O	none
Brc1nnc2n1-c1ccccc1Sc1ccccc1-2	MIN6 prolif-1 5.6 | MIN6 prolif-2 inactive
CCN1CCN(C(=O)Cn2ncc3ccsc3c2=O)CC1	MIN6 prolif-1 9.8 | MIN6 prolif-2 inactive
Cc1ccc(-c2cc(C(F)F)n3ncc(C(=O)N4CCCc5ccccc54)c3n2)cc1	MIN6 prolif-1 7.8 | MIN6 prolif-2 inactive
CCOc1ccc(CCNC(=O)CSc2cc(=O)n(C)c3cc(Cl)ccc23)cc1OCC	none
Cc1cc2ccccn2c1C(=O)c1cccc([N+](=O)[O-])c1	none
Cc1ccc(Cc2nnc(SCC(=O)Nc3ccccc3)[nH]c2=O)cc1	none
C=CCOc1ccc(-c2nc3c(c(=O)[nH]c(=O)n3CCC)n2CCCC)cc1	MIN6 prolif-1 0.0 | MIN6 prolif-2 inactive
CCOC(=O)C1C(O)=CC(=O)CC1c1ccccc1 (stereo not given)	none
CN1CCC2CC1c1cc(-c3ccc(C(F)(F)F)cc3)ccc12 (stereo not given)	none (no result: MIN6 prolif-1, HDAC3 inhib)
CCN(CC)CCN(C(=O)CN1C(=O)c2ccccc2C1=O)c1nc2cc3c(cc2s1)OCO3	MIN6 prolif-1 10 | MIN6 prolif-2 inactive
Cc1cc2nc(C)c(=O)n(C)c2cc1C	MIN6 prolif-1 7.3 | MIN6 prolif-2 inactive
CC(C)CN1CCN(Cc2cccc3nccnc23)CC1CCO (stereo not given)	none
O=C(CNc1cccc(C(F)(F)F)c1)N/N=C/c1cccc(Br)c1	none
CCOC(=O)c1cc2c(=O)n3ccccc3nc2n(Cc2ccco2)c1=NC(=O)c1cccnc1	MIN6 prolif-1 9.5 | MIN6 prolif-2 inactive
